Assay [1] is described as follows: MultiTox-Fluor Cytotoxicity Assay - LYMP1-001 - Live Cells (AID 947; active means well fitted curve in the direction sought with a large enough effect; an effect the other way counts as inactive or inconclusive;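 further: 0% = DMSO only and full inhibition = tetraoctylammonium bromide control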).
The nature of assay [2]: MultiTox-Fluor Cytotoxicity Assay - LYMP1-002 - Dead Cells (AID 960; active means well fitted curve in the direction sought with a large enough effect; an effect the other way counts as inactive or inconclusive;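 further: 0% = DMSO and 100% = tetraoctylammonium bromide; nearly all actives have a fitted effect of over 60% in size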). An outline of the steps:
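Acute cytotoxicity in a human lymphoblastoid line is scored as rising dead-cell protease signal after 16 hr exposure at 37 C, measured fluorometrically (485/520).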

Assay [3] deals with Estrogen receptor (Homo sapiens) (UniProt P03372). Kind of assay: qHTS assay for small molecule antagonists of estrogen receptor alpha signaling (AID 588513; active means well fitted curve in the direction sought with a large enough effect in the signal ratio, with a control signal flat, not every such curve was filed as active; the % refers to the signal ratio; further: on the % scale 0 is the no-effect control and ±100 the full control effect). The method in brief:
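ER-alpha-UAS-bla GripTite HEK 293 cells in 2% charcoal/dextran-treated FBS medium; compounds titrated (1:2, duplicate), then stimulated with 0.5 nM 17-beta-estradiol for 18 h at 37C. CCF4 beta-lactamase fluorescence; Hill-fit IC50 and efficacy.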

Assay [4] has the same target. Kind of assay: qHTS assay for small molecule agonists of estrogen receptor alpha signaling (AID 588514).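 Further: 0% = vehicle only and 100% = reference agonist; nearly all actives have a fitted effect of over 70% in size.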 An outline of the steps:
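Reporter-gene assay. […] controls beta-lactamase in HEK 293 GripTite cells; after 18 hrs with compound, CCF4 substrate is added for 2 hrs and fluorescence is read.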

Assay [5] deals with Glucocorticoid receptor (Homo sapiens) (UniProt P04150). Nature of the assay: qHTS assay for small molecule agonists of glucocorticoid receptor signaling (AID 588532; active means well fitted curve in the direction sought with a large enough effect in the signal ratio, with a control signal flat; the % refers to the signal ratio;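 further: 100% = dexamethasone at 0.1 µM and 0% = DMSO only wells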). The note with it: HeLa MMTV-bla, beta-lactamase ratio, agonist, 18 h; stronger effect = higher value; percent of dexamethasone control, DMSO zero. An outline of the steps: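 Agonist-mode qHTS: GRE-driven beta-lactamase in HeLa cells exposed 18 h to titrated compounds (up to 92 uM), then CCF4 ratio read after 2 h at RT; Hill-fitted EC50, efficacy relative to 0.1 uM dexamethasone.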
Sequence of Glucocorticoid receptor (Homo sapiens) (P04150 whole entry, looked up): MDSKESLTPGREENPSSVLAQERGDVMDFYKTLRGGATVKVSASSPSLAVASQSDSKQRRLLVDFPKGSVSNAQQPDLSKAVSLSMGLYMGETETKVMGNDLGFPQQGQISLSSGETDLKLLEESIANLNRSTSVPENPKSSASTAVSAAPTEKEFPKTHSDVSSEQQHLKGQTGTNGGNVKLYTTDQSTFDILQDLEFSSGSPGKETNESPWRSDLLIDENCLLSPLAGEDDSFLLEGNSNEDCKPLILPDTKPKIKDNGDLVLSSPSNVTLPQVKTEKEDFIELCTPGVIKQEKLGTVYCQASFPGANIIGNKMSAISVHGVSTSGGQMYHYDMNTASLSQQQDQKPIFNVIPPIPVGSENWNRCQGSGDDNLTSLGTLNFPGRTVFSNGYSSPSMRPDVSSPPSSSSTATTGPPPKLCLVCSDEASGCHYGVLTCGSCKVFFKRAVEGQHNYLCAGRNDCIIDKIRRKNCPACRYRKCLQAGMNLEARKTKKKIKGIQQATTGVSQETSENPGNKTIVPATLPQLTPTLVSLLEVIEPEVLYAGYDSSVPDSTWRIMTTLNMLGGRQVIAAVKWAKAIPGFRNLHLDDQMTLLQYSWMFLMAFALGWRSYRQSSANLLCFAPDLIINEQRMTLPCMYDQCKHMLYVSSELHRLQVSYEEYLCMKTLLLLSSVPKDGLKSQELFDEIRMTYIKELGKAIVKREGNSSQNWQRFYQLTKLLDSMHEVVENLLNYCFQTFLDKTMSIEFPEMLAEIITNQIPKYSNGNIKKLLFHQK

Assay [6] concerns the target Peroxisome proliferator-activated receptor gamma (Homo sapiens) (UniProt P37231). Kind of assay: qHTS assay for small molecule agonists of peroxisome proliferator-activated receptor gamma signaling (AID 588536; active means well fitted curve in the direction sought with a large enough effect in the signal ratio, with a control signal flat, not every such curve was filed as active; the % refers to the signal ratio;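 further: 0% = DMSO basal wells and 100% = rosiglitazone at 2 µM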). An outline of the steps:
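Ratiometric blue/green fluorescence (405 nm excitation; 460 and 530 nm emission) from CCF4-loaded HEK293 reporter cells serves as signal. Exposure to test compounds lasts 16 h at 37 C in medium containing 1% charcoal/dextran-treated serum.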

Assay [7] has as its target Vitamin D3 receptor (Homo sapiens) (UniProt P11473). Kind of assay: qHTS assay for small molecule antagonists of vitamin D receptor signaling (AID 588541).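 Further: receptor activated by calcitriol during compound treatment; series mostly up to about 77 µM; on the % scale 0 is the no-effect control and ±100 the full control effect.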 An outline of the steps:
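Antagonist-mode beta-lactamase reporter assay: HEK293T VDR-UAS-bla cells were exposed to titrated compound alongside 1-alpha,25-dihydroxyvitamin D3 at 3 nM final for 16 h. Values were normalized to the 50 nM agonist control and DMSO basal, with IC50 and efficacy from Hill equation fits.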

The target is the same in assay [8]. Nature of the assay: qHTS assay for small molecule agonists of vitamin D receptor signaling (AID 588543).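 Further: 0% = DMSO basal and 100% = reference agonist control.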 An outline of the steps:
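VDR-UAS-bla HEK293T cells, 2000/well, 2% charcoal-stripped FBS; compound titration 16 h at 37 C; CCF4 beta-lactamase ratio read. Normalized to 50 nM 1-alpha,25-dihydroxyvitamin D3 (100%) and DMSO; Hill fit gives EC50, efficacy.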

A short description of assay [9]: qHTS assay for small molecule agonists of retinoid X receptor alpha signaling (AID 588544).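 On activation: 0% = DMSO basal wells and 100% = reference agonist.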 The note with it: HEK293T RXRa-UAS-bla, beta-lactamase reporter, 18 h; 530 nm emission.
The target of assay [10] is Retinoic acid receptor RXR-alpha (Homo sapiens) (UniProt P19793). Described as above.
Sequence of Retinoic acid receptor RXR-alpha (Homo sapiens) (P19793 whole entry, looked up): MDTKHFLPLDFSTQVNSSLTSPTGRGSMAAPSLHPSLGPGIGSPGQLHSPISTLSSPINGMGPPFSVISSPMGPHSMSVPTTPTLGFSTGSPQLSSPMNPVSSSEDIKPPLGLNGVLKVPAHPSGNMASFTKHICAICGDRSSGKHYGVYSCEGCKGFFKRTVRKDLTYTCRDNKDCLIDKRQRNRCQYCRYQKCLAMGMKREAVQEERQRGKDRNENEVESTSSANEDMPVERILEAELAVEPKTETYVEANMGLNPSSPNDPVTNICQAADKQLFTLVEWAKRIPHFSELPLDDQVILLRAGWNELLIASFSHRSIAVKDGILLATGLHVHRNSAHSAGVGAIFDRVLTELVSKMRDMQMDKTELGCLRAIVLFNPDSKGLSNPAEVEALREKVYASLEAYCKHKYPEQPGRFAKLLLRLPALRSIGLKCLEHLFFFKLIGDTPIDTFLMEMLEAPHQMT
The target in assay [11] is Voltage-gated inwardly rectifying potassium channel KCNH2 (Homo sapiens) (UniProt Q12809). Kind of assay: qHTS Assay for Small Molecule Inhibitors of the Human hERG Channel Activity (AID 588834; active means well fitted curve in the direction sought with a large enough effect; an effect the other way counts as inactive or inconclusive;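 further: top concentration of the series differs between compounds; on the % scale 0 is the no-effect control and ±100 the full control effect; lower thallium flux fluorescence means stronger hERG block; nearly all actives have a fitted effect of over 50% in size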). An outline of the steps:
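U2OS cells BacMam-transduced with hERG, 2000 cells/well, compound ~10 min at 37 °C before stimulation buffer. FluxOR thallium flux fluorescence read kinetically on FDSS; decrease indicates block; AC50 from Hill fits.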

Assay [12] is described as follows: qHTS assay for small molecule activators of the p53 signaling pathway (AID 651743; active means well fitted activation curve with a large enough effect in the signal ratio, not every such curve was filed as active; the % refers to the signal ratio; further: series mostly up to about 92 µM; % of control where 0% means no effect). The note with it: HCT-116 p53RE-bla, beta-lactamase FRET ratio, 16 h; activation: stronger effect = higher value. The method in brief:
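Screen for p53 pathway agonists uses stably transfected p53RE-bla HCT-116 cells, 4,000 per well, treated 16 h at 37 C with compounds in DMSO.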

Assay [13] in a line: qHTS assay for small molecule disruptors of the mitochondrial membrane potential - 1 hr assay (AID 651754). Further: on the % scale 0 is the no-effect control and ±100 the full control effect; nearly all actives have a fitted effect of over 35% in size. The method in brief: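 Steps: seed HepG2 cells and let attach overnight; pin-transfer compound or vehicle; incubate 1 hr at 37C; add Mito-MPS dye for 30 min; read two-channel fluorescence for monomer and aggregate forms.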
Assay [14] concerns the target Tumor necrosis factor (Homo sapiens) (UniProt P01375). Kind of assay: qHTS assay to identify small molecules that stimulate Tumor Necrosis Factor-alpha (TNF-alpha) secretion (AID 651757; active means well fitted curve in the direction sought with a large enough effect in the signal ratio; the % refers to the signal ratio; further: 0% is about no effect). An outline of the steps:
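Secreted TNF-alpha from compound-treated THP-1 cells (17 hrs, 37 C) was quantified with a homogeneous time-resolved fluorescence antibody assay.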

A short description of assay [15]: qHTS assay for small molecule agonists of the antioxidant response element (ARE) signaling pathway measured by Nrf2-dependant transcriptional activity (AID 720636; active means well fitted curve in the direction sought with a large enough effect in the repeat runs; an effect the other way counts as inactive or inconclusive; further: % of control where 0% means no effect). The method in brief:
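Attachment 6 hr at 37 C, then compound versus DMSO vehicle for 16 hr in ARE-luc HepG2 cells (1% dialyzed FBS); luminescence recorded 30 min after ONE-Glo addition at room temperature.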

The nature of assay [16]: qHTS assay for small molecule antagonists of the retinoid-related orphan receptor gamma (ROR-gamma) signaling pathway - cell viability counter screen (AID 720652; active means well fitted curve in the direction sought with a large enough effect in the repeat runs; an effect the other way counts as inactive or inconclusive;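 further: series mostly up to about 92 µM; compound exposure lasted 16 hr before ATP read; on the % scale 0 is the no-effect control and ±100 the full control effect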). An outline of the steps: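 Cytotoxicity is quantified via intracellular ATP (CellTiter-Glo luminescence) in doxycycline-induced CHO ROR response element-luciferase reporter cells treated with compound for 16 hr at 37 C, 5% CO2.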

Assay [17] addresses Nuclear receptor subfamily 1 group I member 2 (Rattus norvegicus) (UniProt Q9R1A7). Kind of assay: qHTS assay for small molecule activators of the rat pregnane X receptor (rPXR) signaling pathway (AID 651751; call rule not given here; further: 0% is about no effect). The settings on record: rPXR reporter cells, luciferase (One-Glo), 24 h.
Assay [18] in a line: qHTS assay for small molecule activators of the human pregnane X receptor (PXR) signaling pathway (AID 720659; call rule not given here; further: 0% is about no effect).
Assay [19] concerns the target Thyroid hormone receptor beta (Homo sapiens) (UniProt P10828). Nature of the assay: qHTS assay for small molecule antagonists of thyroid hormone receptor beta signaling (AID 588547; active means well fitted inhibition curve with a large enough effect in the signal ratio, with a control signal flat, not every such curve was filed as active; the % refers to the signal ratio;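 further: cells stimulated with 0.4 nM T3 agonist during compound exposure; series mostly up to about 77 µM; on the % scale 0 is the no-effect control and ±100 the full control effect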). The settings on record: TR-UAS-bla HEK293, beta-lactamase ratio, antagonist mode, 18 h. An outline of the steps: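 Inhibition of T3-driven (0.4nM final) beta-lactamase reporter activity was measured over 0.59 nM to 92 uM compound after 18 h at 37 C. The cells were GripTite HEK293 TR-UAS-bla in charcoal/dextran-stripped serum, with CCF4 ratio read-out and IC50 from Hill fits.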

Assay [20] can be described thus: qHTS assay for environmental chemicals that activate the Aryl hydrocarbon Receptor (AhR) signaling pathway (AID 651777; active means well fitted curve in the direction sought with a large enough effect; an effect the other way counts as inactive or inconclusive; further: % of control where 0% means no effect; nearly all actives have a fitted effect of over 15% in size). The settings on record: 1A2-DRE human hepatoma cells, luciferase, 24 h; activation: stronger effect = higher value. An outline of the steps: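 Concentration–response screening used 1,200 1A2-DRE cells per well, 24 hr compound exposure (37 C, 5% CO2), and One-Glo luminescence as the AhR-driven CYP1A2 reporter signal.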

Values joined by “and” are separate entries in the source; they are usually repeats but may differ in a detail not shown here. Equal values may be shown once. Records with an inconclusive call do not appear. Active and inactive are the calls of the source. Unless noted, the call rests on the fitted dose curve.

Sequence of Estrogen receptor (Homo sapiens) (P03372 whole entry, looked up): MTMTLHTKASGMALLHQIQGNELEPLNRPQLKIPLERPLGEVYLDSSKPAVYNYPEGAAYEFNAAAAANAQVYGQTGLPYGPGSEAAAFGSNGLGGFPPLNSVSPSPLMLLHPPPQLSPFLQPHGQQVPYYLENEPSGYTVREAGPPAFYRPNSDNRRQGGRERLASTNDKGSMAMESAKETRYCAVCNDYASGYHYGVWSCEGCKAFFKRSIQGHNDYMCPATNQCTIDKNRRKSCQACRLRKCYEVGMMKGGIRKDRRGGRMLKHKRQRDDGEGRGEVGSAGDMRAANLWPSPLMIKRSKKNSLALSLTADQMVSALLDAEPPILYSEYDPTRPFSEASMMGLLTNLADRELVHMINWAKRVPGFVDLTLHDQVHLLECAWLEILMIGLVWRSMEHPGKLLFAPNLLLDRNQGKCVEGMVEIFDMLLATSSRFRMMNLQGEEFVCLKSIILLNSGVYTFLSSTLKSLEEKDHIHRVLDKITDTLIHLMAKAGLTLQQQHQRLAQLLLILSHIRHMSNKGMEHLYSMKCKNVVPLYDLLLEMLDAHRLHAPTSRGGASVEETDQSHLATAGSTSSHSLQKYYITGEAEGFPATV
Sequence of Vitamin D3 receptor (Homo sapiens) (P11473 whole entry, looked up): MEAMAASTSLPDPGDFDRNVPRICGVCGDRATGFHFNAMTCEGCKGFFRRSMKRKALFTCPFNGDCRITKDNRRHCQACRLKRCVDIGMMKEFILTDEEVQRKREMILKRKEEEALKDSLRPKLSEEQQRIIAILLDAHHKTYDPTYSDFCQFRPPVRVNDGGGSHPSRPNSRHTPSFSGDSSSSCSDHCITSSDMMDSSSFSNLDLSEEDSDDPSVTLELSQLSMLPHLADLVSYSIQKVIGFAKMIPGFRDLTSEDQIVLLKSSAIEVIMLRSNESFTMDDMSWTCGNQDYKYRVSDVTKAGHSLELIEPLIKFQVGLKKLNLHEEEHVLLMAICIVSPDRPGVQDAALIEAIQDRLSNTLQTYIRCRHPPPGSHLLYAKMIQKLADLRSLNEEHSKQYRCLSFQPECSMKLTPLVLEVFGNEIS
Sequence of Peroxisome proliferator-activated receptor gamma (Homo sapiens) (P37231 whole entry, looked up): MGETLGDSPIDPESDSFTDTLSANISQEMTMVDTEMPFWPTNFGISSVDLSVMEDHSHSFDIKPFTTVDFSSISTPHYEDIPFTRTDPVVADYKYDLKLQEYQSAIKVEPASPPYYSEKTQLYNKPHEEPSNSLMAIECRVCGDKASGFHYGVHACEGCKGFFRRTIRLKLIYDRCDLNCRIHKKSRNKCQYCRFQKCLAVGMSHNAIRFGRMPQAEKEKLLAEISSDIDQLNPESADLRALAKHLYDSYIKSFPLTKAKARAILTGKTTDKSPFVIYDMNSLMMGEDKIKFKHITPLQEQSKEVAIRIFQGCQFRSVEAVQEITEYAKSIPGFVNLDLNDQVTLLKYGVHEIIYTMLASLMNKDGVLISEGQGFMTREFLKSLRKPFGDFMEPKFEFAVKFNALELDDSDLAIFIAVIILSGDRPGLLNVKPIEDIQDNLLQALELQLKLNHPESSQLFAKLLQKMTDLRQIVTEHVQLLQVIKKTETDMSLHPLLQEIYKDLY
Sequence of Nuclear receptor subfamily 1 group I member 2 (Rattus norvegicus) (Q9R1A7 whole entry, looked up): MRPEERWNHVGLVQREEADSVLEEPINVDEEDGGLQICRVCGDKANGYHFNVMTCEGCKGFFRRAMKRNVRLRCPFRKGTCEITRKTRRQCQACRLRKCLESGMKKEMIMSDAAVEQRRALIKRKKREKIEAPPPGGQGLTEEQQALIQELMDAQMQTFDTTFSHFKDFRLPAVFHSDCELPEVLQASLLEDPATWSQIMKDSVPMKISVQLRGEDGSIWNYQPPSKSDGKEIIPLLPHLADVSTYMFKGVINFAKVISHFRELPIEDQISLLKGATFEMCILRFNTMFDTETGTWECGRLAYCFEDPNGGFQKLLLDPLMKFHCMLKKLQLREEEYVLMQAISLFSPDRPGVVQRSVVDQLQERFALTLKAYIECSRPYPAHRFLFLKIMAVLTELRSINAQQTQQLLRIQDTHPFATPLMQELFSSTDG
Sequence of Tumor necrosis factor (Homo sapiens) (P01375 whole entry, looked up): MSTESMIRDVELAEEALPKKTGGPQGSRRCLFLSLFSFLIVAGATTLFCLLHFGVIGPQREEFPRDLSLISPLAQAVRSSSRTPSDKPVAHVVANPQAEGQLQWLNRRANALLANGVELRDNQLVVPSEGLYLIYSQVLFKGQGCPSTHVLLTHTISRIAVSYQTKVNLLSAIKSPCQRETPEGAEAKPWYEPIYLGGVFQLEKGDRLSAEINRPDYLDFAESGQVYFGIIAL
Sequence of Thyroid hormone receptor beta (Homo sapiens) (P10828 whole entry, looked up): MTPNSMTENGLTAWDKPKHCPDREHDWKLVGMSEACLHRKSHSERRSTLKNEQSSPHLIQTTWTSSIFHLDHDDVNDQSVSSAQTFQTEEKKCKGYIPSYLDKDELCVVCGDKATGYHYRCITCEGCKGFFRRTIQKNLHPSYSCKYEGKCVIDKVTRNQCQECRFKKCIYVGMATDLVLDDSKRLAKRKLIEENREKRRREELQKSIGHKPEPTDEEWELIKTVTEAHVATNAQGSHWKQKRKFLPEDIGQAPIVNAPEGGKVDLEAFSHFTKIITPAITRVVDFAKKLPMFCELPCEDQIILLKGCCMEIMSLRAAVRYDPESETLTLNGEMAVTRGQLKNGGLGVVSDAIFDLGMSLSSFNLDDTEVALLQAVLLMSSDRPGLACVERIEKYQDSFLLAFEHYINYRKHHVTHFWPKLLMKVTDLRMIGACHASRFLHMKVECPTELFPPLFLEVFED

For `CCO[Si](CCCN)(OCC)OCC`, the Potency entry in [1], in assay [2], in [3], in [4], in assay [11] and in assay [13] was “inactive” in each case. Moreover, the Potency entry in [15] and in [16] was “inactive” in each case. Also, the activation in assay [5] is 5.03% (inactive) and 9.33% (inactive); in assay [12] it was -1.64% (inactive) and -2.02% (inactive). Besides, the molecule was called inactive in [6], in assay [7], in [8], in assay [10], in assay [14] and in assay [18]. For the same molecule, the max response in assay [9] was 12.6% and -3.12%; in assay [17], -3.96% (inactive) and 0.794% (inactive).
Consider `Cc1ccccc1C`, for which the Potency entry in [1], in assay [2], in [3], in [4], in [11] and in assay [13] was “inactive” each time. For the same molecule, the Potency result in assay [15] and in assay [16] was “inactive” throughout. Moreover, the activation was -7.63% (inactive) and -0.245% (inactive) in [5]; -3.02% (inactive) and -3.15% (inactive) in assay [12]; 1.3% (inactive) and -0.327% (inactive) in [20]. In addition, the molecule was classed as inactive in assay [6], in [7], in assay [8], in assay [10], in [14] and in assay [18]. In addition, the max response was -0.877% and 16.9% in assay [9]; -1.06% (inactive) and 4.02% (inactive) in [17]. Moreover, the activity change % (negative = inhibition) in [19] is 8.96% (inactive) and 15% (inactive).
For `Nc1ccc(Cl)cc1Cl`, the Potency result in assay [1], in assay [2], in assay [3], in assay [4], in assay [11] and in assay [13] was “inactive” each time. The Potency entry in assay [15] and in assay [16] was “inactive” each time. Also, the activation in assay [5] was -1.05% (inactive) and -10.1% (inactive); in assay [12] it was -2.62% (inactive) and -5.11% (inactive); in [20] it was -1.04% (inactive) and 0.693% (inactive). Besides, the call in assay [6], in assay [10], in assay [14] and in assay [18] was inactive. For the same molecule, the max response in [9] was -10.9%; in assay [17], 2.63% (inactive) and 1.63% (inactive). Moreover, the activity change % (negative = inhibition) in [19] was -5.09% (inactive) and -14.9% (inactive).
As for `COC(=O)c1ccc(C)cc1`, the Potency entry in assay [1], in assay [3], in assay [11], in [13], in [15] and in [16] was “inactive” in each case. In addition, the activation was -15.8% (inactive) in assay [5]; 2.24% (inactive) and -1.53% (inactive) in assay [12]; -1.02% (inactive) and 0.0239% (inactive) in assay [20]. Further, the call in [7], in assay [8], in assay [10], in assay [14] and in assay [18] was inactive. Further, the max response is 8.76% and -8.45% in assay [9]; 1.84% (inactive) and -0.952% (inactive) in assay [17]. The activity change % (negative = inhibition) in [19] is -22.1% (inactive) and -12.5% (inactive).

(Values after PubChem BioAssay (NCATS).)
